# From PubChem
# Rows were chosen to be rich in hits. Some 5.7% of all compounds tested hit in one or more screens of this group.
# RORgamma inh – qHTS for inhibitors of ROR gamma transcriptional activity; Nuclear receptor ROR-gamma (Mus musculus), P51450; Drosophila S2 Gal4-RORgamma UAS-luciferase reporter, 20 h; Potency, µM (doses to about 53.6 µM), without a hit: top-dose activity change, negative = inhibition, hits mostly inhibitors; 310,000 tested, 5.4% active; AID 2551, 2010; also: nearly all actives have a fitted effect of over 60% in size
# Target sequence (P51450 whole entry, looked up, the tested form may be a part): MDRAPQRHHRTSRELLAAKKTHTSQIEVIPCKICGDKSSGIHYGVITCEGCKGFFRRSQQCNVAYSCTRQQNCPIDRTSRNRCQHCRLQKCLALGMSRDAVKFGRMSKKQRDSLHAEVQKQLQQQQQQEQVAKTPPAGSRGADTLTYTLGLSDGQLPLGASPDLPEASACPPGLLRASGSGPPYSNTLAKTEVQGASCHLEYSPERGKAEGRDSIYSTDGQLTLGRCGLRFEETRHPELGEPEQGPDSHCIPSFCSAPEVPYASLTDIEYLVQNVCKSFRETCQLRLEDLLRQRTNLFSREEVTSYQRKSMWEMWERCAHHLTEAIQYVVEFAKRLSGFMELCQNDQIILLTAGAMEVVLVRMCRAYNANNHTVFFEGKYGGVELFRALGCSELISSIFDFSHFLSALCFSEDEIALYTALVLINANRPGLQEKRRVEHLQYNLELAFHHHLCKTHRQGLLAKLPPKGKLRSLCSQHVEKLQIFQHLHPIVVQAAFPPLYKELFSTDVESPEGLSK
#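 Schneider cells (Drosophila), stable Gal4 DBD–ROR gamma + UAS-luc; 1 hr cmpd preincubation; Cu2+ induction 700 uM final; 20 hr ambient; luminescence.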
# B2AR arrestin – qHTS assay of beta-arrestin-biased ligands of beta2-adrenergic receptor; Beta-2 adrenergic receptor (Homo sapiens), P07550; beta-arrestin recruitment to beta2AR, cell-based reporter; Potency, µM (series often up to 46.1 µM), inactives show top-dose activation, hits mostly activators; 330,000 tested, 0.02% active;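 also: 0% = DMSO controls and full agonism = EC100 isoproterenol or metaproterenol; nearly all actives have a fitted effect of over 65% in size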
# Gal4-VP16 FLuc – VP16 counterscreen qHTS for inhibitors of ROR gamma transcriptional activity; AID 2546, 2010; 310,000 tested, 3.5% active; Potency, µM (titrated, usually from 53.6 µM), for inactives: at the highest dose activity, negative = inhibition, hits mostly inhibitors; Drosophila S2 Gal4-VP16 UAS-luciferase, luminescence, 20 h;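 also: Gal4-VP16 expression switched on by copper sulfate through the metallothionein promoter; nearly all actives have a fitted effect of over 50% in size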
# NPSR antag – qHTS Assay for Antagonists of the Neuropeptide S Receptor: cAMP Signal Transduction | Q6W5P4 | CHO-NPSR cells, cAMP TR-FRET, antagonist mode | Potency, µM (doses to about 38.3 µM), for inactives: at the highest dose activity change, negative = inhibition, usual class: inhibitors | 220,000 tested, 1% active | AID 1461, 2008; also: nearly all actives have a fitted effect of over 50% in size
# * marks the source's active call; other numbers are inactive results; ? = inconclusive; / = no result shown; [ ] = dose if it differs, or a comment. Calls follow the shape of the dose curve; as a rule, active = well fitted curve in the direction sought with a large enough effect; inconclusive = small, poorly fitted or top-dose-only effect, or another doubt; inactive = no such curve, though single readings can be large; an effect the other way counts as inactive or inconclusive. Unless noted, % is scaled to controls: 0 for no effect and ±100 for the full control effect; potency is read from the fitted curve at half-maximal effect.
SMILES,RORgamma inh,B2AR arrestin,Gal4-VP16 FLuc,NPSR antag
CC(=O)c1cccc(NC(=S)NC(=O)c2ccccc2)c1,8.9µM*,-1%,?,4%
Cc1ccc2nc(Nc3ncc4c(n3)CCCC4=O)nc(C)c2c1,-25%,0%,6%,2%[46.1 µM]
Cc1nc(Nc2ccccc2)sc1C,3.5µM*,0%,13µM*,-5%
Nn1cnnc1N/N=C/c1ccc(F)cc1,?,0%,?,/
CC(NC(=O)C1CCCN1C(=O)CN)C(=O)O (stereo not given),-3%,/,-7%,/
CCOc1ccccc1NC(=O)CSc1nnc(CNC(=O)c2c(F)cccc2Cl)o1,10%,0%,6%,/
Cc1c(NS(=O)(=O)c2cccs2)cccc1-c1nc2cccnc2s1,31%,0%,28%,-14%
Cc1ccc(Nc2nnc(SC/C(O)=C(\C#N)c3nc4ccccc4[nH]3)s2)c(C)c1,?,-1%,?,4%
NC(=O)COC(=O)c1cccc(S(=O)(=O)N2CCN(c3ccccc3)CC2)c1,42%,0%,-1%,3%
CCCC(=O)NC(=S)Nc1ccccc1OC,10µM*,/,?,-7%[46.1 µM]
C=C(Br)Cn1c(CCC)nc2ccccc21,?,0%,-4%,14%[46.1 µM]
C/C(CCN1CCCc2nc(C)c(C)cc21)=N\O[C@@H](C)c1cc(-c2c(C)cc(C)cc2C)no1,1%[10 µM],/,2%[10 µM],/
CCc1ccc(/C=N/n2c(C3CCCCC3)n[nH]c2=S)cc1,3.5µM*,0%,8.9µM*,/
S=c1[nH]nc(-c2ccc3ccccc3n2)n1-c1ccccc1Cl,12%,-1%,-12%,-44%
COc1ccc(/C=C/C(=O)c2nc3ccccc3n2CC(=O)c2ccc(OC)cc2)cc1,10µM*,0%,-8%,-30%[46.1 µM]
Cc1cc([N+](=O)[O-])nn1CC(=O)N/N=C/c1ccccc1O,2.2µM*,0%,7.1µM*,-9%
O=c1oc2ccccc2cc1-c1cn2cccnc2n1,?,0%,?,1%[46.1 µM]
Cc1c(Cl)cccc1NC(=S)NCC1COc2ccccc2O1 (stereo not given),6.3µM*,0%,?,?
C[C@H](N)CCCC(C)(C)O,-2%[16.9 µM],/,-5%[17 µM],/
COc1ccc(C(=O)CN2C(=O)c3ccccc3S2(=O)=O)cc1Br,0%,-1%,-17%,/
CCOc1ccc(NC(=S)NN2C(C)CCCC2C)cc1 (stereo not given),2.2µM*,0%,8.9µM*,-5%
COc1ccccc1NC(=O)CS(=O)(=O)c1cn(CC(=O)N2CCCC2)c2ccccc12,-5%,0%,-8%,/
CCCCCN(C(=O)NC(=O)Nc1nncs1)S(C)(=O)=O,11µM*,0%,-1%,-4%[46.1 µM]
O=[N+]([O-])c1cc(O)c2ncccc2c1,0.89µM*,7%,-2%,-45%
Cc1ccc(NC(=O)c2ccc(NCCN)c([N+](=O)[O-])c2)cc1,6.3µM*,-1%,-28%,-8%
SMILES,RORgamma inh,B2AR arrestin,Gal4-VP16 FLuc,NPSR antag
COC(=O)c1cc(NC(=O)c2cc(C(C)(C)C)nn2Cc2ccc(F)cc2)ccc1N1CCOCC1,?,3%,-1%,-34%
Cc1cc(S(=O)(=O)NCCC2=CCCCC2)ccc1Br,/,0%,/,/
O=c1c2ccccc2[nH]c(=S)n1CCC1=CCCCC1,1.6µM*,-1%,1.4µM*,-8%
Cc1cccc(C(=O)c2cnc3ccccc3c2-c2ccccc2)c1,?,0%,10µM*,?
COCCN(C(=S)Nc1ccc(C)cc1)C(C)c1ccco1 (stereo not given),?,0%,-14%,-25%
CCOc1cccc(N)c1,17%,16µM*,-4%,/
Cc1ccc(F)c(C2C3C=CCC(C)C3C(=O)N2Cc2ccccc2)c1 (stereo not given),10%,/,?,/
CCN(CC)CCNC(=S)NC(=O)c1cn(-c2ccccc2)nc1-c1ccc(OC)cc1,7.1µM*,0%,13µM*,5%
CCCn1c(-c2ccc(F)cc2)nc2c(NCCN(CC)CC)nc(C)nc21,-12%,/,3%,/
FC(F)Sc1ccc(NC(=S)NC(c2ccccc2)c2ccccc2)cc1,7.1µM*,0%,?,?
CC(=O)Nc1ccccc1C(=O)C(=O)Nc1ccc(C)c(C)c1,?,-1%,19%,-27%
CC(=O)c1cccc(NC(=S)NCc2ccccc2)c1,?,0%,12%,/
COc1ccc(CNc2nc(-c3ccc4c(c3)OCO4)nc3ccccc23)c(OC)c1,13%,/,0%,/
